# A selection: hits, their analogues and other compounds. The true share with any hit is near 11%.
# hNpr1 antagonist: human Npr1 receptor antagonism; 76,000 tested, 1.6% active; Potency, µM (doses to about 46.3 µM), for the others: at the top dose activity change, negative = inhibition, most hits filed as inhibitors; HEK293 hNpr1 GloSensor cGMP, ANP-stimulated luminescence; P16066; calls by dose curve; note: nearly all actives have a fitted effect of over 60% in size
#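 Compound pre-incubated 30 min at room temperature on GloSensor-loaded HEK293 cells stably carrying hNpr1 and the pGS-40F cGMP biosensor. Stimulation uses hNppA at 0.1 nM final; luminescence is taken at baseline and 20 min post-agonist.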
# HEK293 tox: HEK 293 cell cytotoxicity; AID 1345083; Potency, µM (series often up to 115 µM), for the others: at the top dose activity change, negative = cytotoxicity, most hits filed as inhibitors; 94,000 tested, 6.6% active; HEK 293 viability, ATP luminescence (CellTiter-Glo), 48-72 h; note: nearly all actives have a fitted effect of over 60% in size
#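 Read-out: CellTiter-Glo ATP luminescence. Cells: HEK 293, 250 cells/well. Exposure: 48 or 72 hr, 37 degree Celsius.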
# Luciferase inh: blocks purified firefly luciferase enzyme activity | Potency, µM (highest dose often 115 µM), usual class: inhibitors | P08659 | 76,000 tested, 2.5% active | purified P. pyralis luciferase, luminescence, biochemical; note: nearly all actives have a fitted effect of over 65% in size
#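 Purified 10nM P. pyralis luciferase with 10uM D-luciferin and 10uM ATP in 50mM Tris acetate pH 7.5, 10mM Mg acetate, 0.01% Tween-20, 0.05% BSA. qHTS titration; luminescence read by CCD imager.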
# 3T3 cytotox: kills NIH 3T3 cells | Potency, µM (doses to about 96.7 µM), without a hit: at the highest dose activity change, negative = cytotoxicity, hits mostly inhibitors | NIH 3T3 viability, CellTiter-Glo ATP luminescence, 48-72 h | AID 1345082 | 94,000 tested, 4.3% active; note: nearly all actives have a fitted effect of over 55% in size
#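 ATP-dependent luminescence (CellTiter-Glo) served as the viability signal for NIH 3T3 cells treated with compound for 48 or 72 hr at 37 °C.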
# * = called active by the depositor; i = inactive; u = inconclusive; x = no result given; [ ] = remark or other dose. Unless noted, calls come from the whole dose curve; as a rule, active = well fitted curve in the direction sought with a large enough effect; inconclusive = small, poorly fitted or top-dose-only effect, or another doubt; inactive = no such curve, though single readings can be large; an effect the other way counts as inactive or inconclusive. % is set by controls: 0 for no effect and ±100 for the full control effect; potency is the fitted concentration of half-maximal effect.
SMILES,hNpr1 antagonist,HEK293 tox,Luciferase inh,3T3 cytotox
Cc1ccc(NC(=O)C2CN(S(=O)(=O)C3CC3)CC23CCCCC3)c(C)c1 (stereo unspecified),-10.7%,u,i,u
CC(C)CCN1CCOc2cc(C(=O)Nc3ccc4cn[nH]c4c3)ccc2C1,-24.2%[70.6 µM],89.1µM*,u,u
Cc1ccc(Nc2ccnc(N3CC4CCC(C3)N4CC(F)(F)F)n2)cc1,x,39.8µM*,x,28.2µM*
COCC1CN(C(=O)c2ccc(Cc3c(C)noc3C)o2)CC12CCNCC2 (stereo unspecified),3.6%,-20.7%,i,-10.8%
O=c1cc(-c2ccncc2)oc2c(-c3cccc(O)c3)nccc12,3.1%[70.6 µM],u,i,22.4µM*
CC(=O)c1ccc(NC(=O)N2Cc3[nH]cnc3C[C@H]2c2nc(-c3ccccc3)no2)cc1,-2.1%[70.6 µM],0.0%[172 µM],i,-5.5%[138 µM]
O=C(Nc1cccc2ccccc12)O[C@@H]1CO[C@H]2[C@@H]1OC[C@@H]2n1nnnc1-c1ccc(-c2ccccc2)cc1,-1.3%,-0.9%,i,-2.7%
CC(C)N1C(=O)C2(CCCCC2)C1C(=O)N1CCN(c2ccccc2)CC1 (stereo unspecified),-6.8%,-26.6%,i,-24.7%
Cc1ccc(C2Cn3nnc(-c4noc(-c5n[nH]c6c5CCCC6)n4)c3CO2)cc1 (stereo unspecified),1.3%,u,i,u
COc1ccc(-c2cc(-c3cccc(C(N)=O)c3)cn3cncc23)cc1,-15.5%[70.6 µM],u,i,39.8µM*
O=C(NCc1nnc2n1CCC2)c1ccc2nc(-c3ccc(F)cc3)cn2c1,-1.1%,i,u,3.3%
CCN(CCN(C)C)C(=O)c1ccc2c(c1)C(O)CCCCCN2CCOC (stereo unspecified),5.8%,u,i,-7.9%
COc1ccc2[nH]c3c(c2c1)CCNC31CCN(C2CCCC2)CC1,-6.5%,u,i,u
O=C(Nc1cnc(-c2cccc(Cl)c2)nc1)c1ccccc1F,-15.3%,-2.3%,1µM*,3.8%
COc1ccc(-c2ccc(C(=O)N3CCC(NC(C)=O)CC3)cc2)nn1,x,-4.3%,x,-15.1%
CC1(C(=O)NCc2ccncc2)CCCc2cnc(NCc3ccccc3)nc21 (stereo unspecified),-2.2%[70.6 µM],89.1µM*,i,25.1µM*
Cc1noc(-c2ccc3c(c2)OCO3)c1C(=O)N1CCC(Cc2ccc(F)cc2)CC1,u,28.2µM*,i,35.5µM*
COc1ccc(C(=O)Nc2ccc([C@H]3OCC(=O)N(C(C)C)[C@@H]3CO)cc2)cc1,-7.9%[70.6 µM],u,25.1µM*,u
O=C(c1noc(-c2ccc(F)cc2)n1)N1CCN(c2ccccc2)CC1,-6.6%,u,39.8µM*,-32.5%
COCCNc1ncc(-c2ccc(OC)cc2)c2c1OCC2,5.1%[70.6 µM],u,44.7µM*,u
Cc1ccc(C(=O)Nc2cc(C3CCCC3)nn2C)cc1,x,u,x,-23.5%[138 µM]
Cn1ccnc1CN1C(=O)CO[C@H](c2ccc(NC(=O)COc3ccccc3)cc2)[C@H]1CO,0.7%,-26.1%,u,-26.1%
O=C(NC1CCCN(c2cc(-c3ccc(F)cc3)[nH]n2)C1)c1cccc(F)c1 (stereo unspecified),-8.5%,31.6µM*,i,u
Cc1ccc(C)c(C(=O)N2CCN(C(=O)c3nnn4c3COC(c3ccccc3)C4)CC2)c1 (stereo unspecified),-22.4%,39.8µM*,i,-15.0%
CSc1ccc(-c2cccc(CN3CCC(N[S+](=O)([O-])CCC(F)(F)F)CC3)c2)cc1,x,-21.6%,x,u
SMILES,hNpr1 antagonist,HEK293 tox,Luciferase inh,3T3 cytotox
Cc1ccc(CN2CCC3(CC2)OC(=O)N(Cc2ccc(O)cc2)C3(C)c2ccccc2)o1 (stereo unspecified),-16.7%,u,i,u
CN1c2cc(C(=O)Nc3ccc(Br)cc3)ccc2C(=O)N2CCCCCC21 (stereo unspecified),-28.0%,35.5µM*,u,u
COc1ccc(Nc2ccnc(N3CCCC(C(=O)NCc4ccccc4Cl)C3)n2)cc1 (stereo unspecified),x,35.5µM*,x,35.5µM*
CCN1CCN(CCNC(=O)c2cc(-c3ccc(Cl)cc3)cn2CC)CC1,-2.1%,28.2µM*,i,20µM*
O=C(NCCc1ccccc1)c1cn2cc(-c3ccc(C(F)(F)F)cc3)sc2n1,x,-4.2%,x,-12.0%
O=C(NC1CCN(c2ccc3nnc(-c4ccccc4)n3n2)CC1)c1ccccc1,x,u,x,-5.3%
COc1ccc(C)cc1NC(=O)COc1ccc(-c2nnc3n2CCCC3)cc1,1.3%,u,i,u
